Bioassay records from PubChem BioAssay.
The list is not random: actives were taken first. Their share in the collection is about 3.2%.
GLP-1R agonist: activates the human GLP-1 receptor; P43220; HEK293 GLP-1R CRE-luciferase, luminescence, 4-6 h; cells express a hypersensitive GLP-1R form; Potency, µM (doses to about 45.6 µM), without a hit: at the top dose activation, hits mostly activators; 380,000 tested, 0.007% active; note: % of control where 0% means no effect
Target sequence (P43220 whole entry, looked up): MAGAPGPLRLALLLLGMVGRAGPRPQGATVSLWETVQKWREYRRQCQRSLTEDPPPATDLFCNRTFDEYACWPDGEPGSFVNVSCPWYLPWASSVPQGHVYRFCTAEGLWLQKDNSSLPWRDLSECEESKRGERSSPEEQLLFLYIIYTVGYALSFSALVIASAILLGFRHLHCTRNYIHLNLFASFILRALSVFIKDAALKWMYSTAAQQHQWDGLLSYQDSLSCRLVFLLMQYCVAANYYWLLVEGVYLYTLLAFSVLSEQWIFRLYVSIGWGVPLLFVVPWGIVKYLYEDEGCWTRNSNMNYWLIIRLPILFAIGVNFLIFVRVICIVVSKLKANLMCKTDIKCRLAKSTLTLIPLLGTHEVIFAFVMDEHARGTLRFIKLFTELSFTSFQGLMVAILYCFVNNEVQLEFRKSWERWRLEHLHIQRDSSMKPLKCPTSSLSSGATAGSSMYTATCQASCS
ClpP mod: qHTS Assay for Activators of ClpP | ATP-dependent Clp protease proteolytic subunit (Bacillus subtilis (strain 168)), P80244 | purified B. subtilis ClpP, FRET peptide cleavage, 20 min | Potency, µM (doses to about 57.5 µM), inactives show top-dose activity change, negative = active | 340,000 tested, 1.9% active | AID 651965, 2013; active = well fitted falling curve with a large enough effect; inconclusive = small, poorly fitted or top-dose-only effect; inactive = no such curve, though single readings can be large or run the other way; note: the source files actives as falling curves though it sought activators and does not explain the sign; nearly all actives have a fitted effect of over 65% in size
Target sequence (P80244 whole entry, looked up): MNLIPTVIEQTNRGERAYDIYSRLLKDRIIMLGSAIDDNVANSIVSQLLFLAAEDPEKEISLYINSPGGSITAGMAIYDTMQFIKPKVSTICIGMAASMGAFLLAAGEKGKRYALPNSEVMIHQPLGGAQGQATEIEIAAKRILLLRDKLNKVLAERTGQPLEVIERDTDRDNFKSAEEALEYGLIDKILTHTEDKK
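ClpP 10 microg/mL final, pH 8 Tris/KCl buffer with BSA, glycerol, Tween-20; compound pinned in; FRET-FV substrate; RT 20 min; Ex320/Em430; ΔFRET vs ADEP 5.8 microM, DMSO, no enzyme.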
GLP1R inv ag: GLP-1 receptor (human) inverse agonism; P43220; HEK293 GLP-1R CRE-luciferase, luminescence, 24 h; GLP-1R form is constitutively active; Potency, µM (top dose mostly 38.3 µM), for the others: top-dose activity change, negative = inhibition, hits mostly inhibitors; 410,000 tested, 1.6% active; note: % is set by controls: 0 for no effect and ±100 for the full control effect; nearly all actives have a fitted effect of over 55% in size
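Inverse agonists were sought by their lowering of basal cAMP reporter luciferase output in HEK293 cells stably carrying constitutively active human GLP-1R, after 24 h compound treatment.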
GLP1R cytotox: cytotoxicity counter-screen for GLP-1 receptor inverse agonists. Potency, µM (top dose mostly 38.3 µM), for the others: at the top dose activity change, negative = inhibition, usual class: inhibitors. 410,000 tested, 0.13% active. HEK293 cAMP-luciferase reporter cells, luminescence, 24 h. AID 624418;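 note: loss of luciferase light is scored as toxicity; % is set by controls: 0 for no effect and ±100 for the full control effect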
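Quantitative HTS format, 1536 wells, 200 cells/uL seeded. Compounds: 23 nL, 24 h, 37 °C. Detection: luciferase reagent, luminescence at 12 min RT; decreased signal taken as cytotoxic.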
* marks the source's active call; other numbers are inactive results; ? = inconclusive; · = no result given. Unless noted, calls come from the whole dose curve; as a rule, active = well fitted curve in the direction sought with a large enough effect; inconclusive = small, poorly fitted or top-dose-only effect, or another doubt; inactive = no such curve, though single readings can be large; an effect the other way counts as inactive or inconclusive. Potency is the fitted concentration of half-maximal effect.

SMILES	GLP-1R agonist	ClpP mod	GLP1R inv ag	GLP1R cytotox
O=C(O)c1c2c(nc3ccccc13)CCCCC2	-6.7%	-0.8%	12.3%	4.5%
Cc1ccc(O/C=C2/Nn3c(nnc3-c3cc(-c4ccccc4)n[nH]3)S2)cc1	·	-2.6%	·	·
COC(=O)C1=CN(CC2CCCO2)C=C(C(=O)OC)C1c1cc(OC)c(OC)c(OC)c1 (centres undefined)	-1.2%	25.1µM*	9.8%	115.2%
COc1ccc(C(c2c(O)ccc3ccccc23)N2CCOCC2)c(OC)c1 (centres undefined)	0.6%	?	10µM*	?
CC(=O)OC[C@H]1O[C@@](COC(C)=O)(O[C@H]2O[C@H](COC(C)=O)[C@@H](OC(C)=O)[C@H](OC(C)=O)[C@H]2OC(C)=O)[C@@H](OC(C)=O)[C@@H]1OC(C)=O	17.3%	·	·	·
Cn1c(Sc2ccc(Br)cc2)c(C=O)c2ccccc21	-22.7%	-4.9%	4.47µM*	-19.9%
COc1cc(OC)c(NC(=O)CCc2c(C)nc3ncnn3c2C)cc1Cl	-2.1%	0.8%	-0.7%	3.6%
CCOc1ccccc1NC(=O)c1ccc2oc(=O)c(S(=O)(=O)c3ccc(F)cc3)cc2c1	·	-2.5%	-9.3%	1.1%
CCc1cc(Cn2nc(-c3ccccc3)cc2C(=O)NCc2ccccc2OC)on1	-4.4%	-0.9%	11.2µM*	12.0%
CC(C)c1nc2cc(Cl)ccc2n(Cc2ccccc2)c1=O	27.8%	·	7.94µM*	-2.8%
Cc1nc(-c2ccc(Cl)cc2)sc1C1(C)CC(c2ccccc2Br)=NO1 (centres undefined)	-1.4%	25.1µM*	-24.1%	6.1%
Cc1ccc(Sc2c(C)nn(C(=O)c3ccc(Cl)cc3)c2C)cc1	-2.2%	-15.6%	4.4%	1.5%
CCOC(=O)C1(CCOc2ccccc2)CCN(Cc2ccc(OCC)c(CO)c2)CC1	-1.4%	0.1%	11.2µM*	0.0%
CCOc1ccc(C(=O)OCC(=O)N(Cc2ccccc2)Cc2ccccc2)cc1OC	5.0%	-8.5%	10µM*	-9.7%
COc1ccc(-c2noc(-c3cccs3)n2)cc1OC	25.7%	·	10.4%	?
Cc1cccc2cc(CN(CCCO)C(=O)Nc3cccc(Cl)c3)c(=O)[nH]c12	6.5%	-20.9%	11.2µM*	-11.9%
Cc1c(Cl)cccc1NC(=O)CSc1nc(=O)n(CCCN2CCOCC2)c2c1CCC2	0.2%	20µM*	7.3%	2.2%
O=C(Nc1c(C(=O)Nc2cccc(C(F)(F)F)c2)oc2ccccc12)c1cc(=O)c2ccccc2o1	·	-9.1%	0.4%	-8.6%
Cc1ccc(NC(=O)CN2C(=O)CC(c3ccco3)Sc3ccccc32)cc1Cl (centres undefined)	-1.9%	-3.1%	19.6%	4.7%
COC(=O)CSc1nc(Cc2ccccc2)nc2ccccc12	13.8%	-1.8%	-21.7%	5.2%
Cc1ccc(-c2nc3c(c(SCC(=O)N4CCCCC4)n2)Cc2cc(C)ccc2O3)cc1	·	-4.0%	2.7%	-0.4%
O=C(CCN1C(=O)/C(=C/c2ccccc2)SC1=S)NCCc1ccc(O)cc1	-5.0%	1.7%	5.01µM*	?
C=CCn1c(=N)n(CC(=O)OCC)c2ccccc21	-7.8%	25.1µM*	-6.5%	-1.8%
COc1ccc(-c2nc(CN3CCC(C(=O)NCCCN4CCN(c5ccccc5F)CC4)CC3)c(C)o2)cc1OC	·	-20.8%	10µM*	12.6µM*
CC(C)Cc1nc(SCC(=O)N2CCCCC2)c2c(=O)n(C)c(=O)n(C)c2n1	-0.3%	1.3%	10µM*	-25.3%
SMILES	GLP-1R agonist	ClpP mod	GLP1R inv ag	GLP1R cytotox
COc1cc2oc(=O)c(CC(=O)NCCc3ccccc3)c(C)c2cc1Cl	·	0.0%	2.8%	1.7%
Cc1oc(-c2ccc(Cl)cc2)nc1CN1CCC(C(=O)NCCCN2CCOCC2)CC1	4.6%	0.0%	?	-21.0%
COc1ccc(Nc2nc(-c3cccs3)nc3ccccc23)cc1	6.7%	33.8%	?	82.3%
CN(CC(=O)Nc1ccc(Cl)cc1)c1ccc(S(=O)(=O)N2CCCCC2)cc1[N+](=O)[O-]	-1.2%	-1.9%	10µM*	-12.9%
Cc1ccccc1N1CCN(C(=O)c2cc(-c3ccccc3)nc3c2cnn3C(C)C)CC1	-3.4%	1.2%	5.4%	5.1%
Cc1cccc(NS(=O)(=O)c2ccc(C3CCCCC3)cc2)n1	27.8%	22.4µM*	91.4%	3.6%
Cc1nc(-c2ccc(S(=O)(=O)Nc3ccc(Cl)c(C(F)(F)F)c3)cc2)co1	-2.9%	0.4%	?	-2.8%
Cc1ccc2c(c1C)NC(=O)CC2c1ccc(Cl)cc1Cl (centres undefined)	3.6%	1.5%	32.3%	-0.5%
COc1ccccc1NC(=O)Nc1nc(CC(=O)Nc2cc(F)ccc2F)cs1	-6.2%	-23.9%	5.62µM*	?
CCOC(=O)c1c(C)n(C)c2ccc(OCC(O)CNCCc3ccccc3)cc12 (centres undefined)	3.2%	-3.5%	11.2µM*	?
Clc1cccc(-n2ncc3c(NCCC4=CCCCC4)ncnc32)c1	·	-7.9%	-5.1%	-1.8%
COc1ccc(OC)c(NC(=S)NCCSc2ccc(C)cc2)c1	-0.2%	-22.7%	?	-22.7%
CCCCCCCCN1C(=O)[C@H](CC(=O)NCc2cccs2)C[C@@]2(C(=O)OCC)CCCC=C12	-2.1%	-2.4%	10µM*	-18.0%
COc1cc(C=O)ccc1OCc1ccccc1Br	3.3%	-1.3%	-9.3%	-12.5%
COc1ccc2oc(C(=O)OCC(=O)N3CCCCC3C)c(C)c2c1 (centres undefined)	-1.1%	8.91µM*	?	-4.9%
C=CCn1c(-c2cccs2)nc2nc3ccccc3nc21	28.7%	-0.8%	?	275.1%
CC(C)C(=O)OCC(=O)[C@@]12OC(C3CCCCC3)O[C@@H]1CC1C3CCC4=CC(=O)C=C[C@]4(C)C3[C@@H](O)C[C@@]12C (some centres undefined)	-3.0%	·	·	·
COc1ccc(N2CCN(C(=O)CSc3nnc(-c4cccnc4)n3-c3ccccc3)CC2)cc1	1.6%	-3.4%	11.2µM*	7.9%
COc1ccc2oc(=O)c(-c3csc(/C(C#N)=C/c4ccc(F)cc4)n3)cc2c1	·	-1.3%	13.0%	-1.3%
CCOc1ccccc1-c1nc(-c2cc3ccc(C)cc3[nH]c2=O)no1	2.3%	?	6.6%	2.7%
CCOC(=O)Cc1csc(SCC(=O)Nc2cccc(Cl)c2)n1	5.8%	-2.4%	-14.7%	3.9%
c1ccc(Oc2ncnc3oc(-c4ccccc4)cc23)cc1	-5.6%	-1.6%	21.9%	-8.0%
O=C(N/C(=C\c1ccc(Cl)cc1)C(=O)N1CCCCC1)c1ccco1	10.1%	·	10µM*	-4.5%
Cc1ccc(-c2nn3c(C)nnc3c3ccccc23)cc1S(=O)(=O)NCC(C)O (centres undefined)	·	-17.8%	24.6%	3.1%
CC(C)(C)CC(C)(C)N=C1Nc2ccc(Cl)cc2NC12C[C@H]1CCC(=O)N3CC[C@@H](C2)[C@@H]13 (some centres undefined)	·	2.2%	·	·
CC(C)CCOc1ccc(C2N=C(N)Nc3nc4ccccc4n32)cc1 (centres undefined)	·	-0.7%	?	-7.4%
CCCN(CC(=O)Nc1ccc(Cl)cc1Cl)C(=O)/C=C/c1cc(OC)ccc1OC	6.7%	15.8µM*	?	0.7%
C[C@H]1CCC[C@]2(C)C[C@H]3OC(=O)C(CN4CCCCCC4)[C@H]3C=C12 (some centres undefined)	-6.9%	-0.2%	11.2µM*	?
Cc1ccc(S(=O)(=O)NNC(=S)Nc2ccc(Cl)cc2)cc1	-1.9%	28.2µM*	?	?
Clc1ccc(OCCOCCN2CCc3ccccc3C2)c(Cl)c1	10.5%	1.8%	11.2µM*	?
